# Screening data from PubChem.
# HepG2 tox: counter-screen for TGF-b inhibitors: cytotoxicity in HepG2 cells. Potency, µM (titrated, usually from 46.1 µM), without a hit: at the top dose activity change, negative = cytotoxicity, usual class: cytotoxic. 410,000 tested, 0.76% active. HepG2 CAGA-GFP viability, ATP luminescence, 18 h. AID 588856; also: potency is read from the fitted curve at half-maximal effect
#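 CellTiter-Glo luminescence gave cytotoxicity after 18 hours at 37 degrees C. The cells were HepG2 CAGA-GFP in 1% FBS DMEM, stimulated with 500 pg/mL TGF-beta after compound addition. %Activity was normalised to no-cell wells (complete cell-killing) and DMSO (no toxicity), and curves were fitted and classified.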
# TDP1 cell noCPT: qHTS for Inhibitors of human tyrosyl-DNA phosphodiesterase 1 (TDP1): qHTS in cells in absence of CPT | Potency, µM (doses to about 46.2 µM), for the others: at the top dose activity change, negative = growth inhibition, hits mostly inhibitors | 420,000 tested, 15% active | AID 686978, 2013 | DT40 Tdp1-/- hTDP1 cells, no CPT, ATP luminescence, 48 h; also: potency is read from the fitted curve at half-maximal effect; % is scaled to controls: 0 for no effect and ±100 for the full control effect; nearly all actives have a fitted effect of over 55% in size
#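 Seeded 400 DT40-hTDP1 cells/well (vehicle DMSO, no 20 nM CPT); pinned compounds; ≥48 hr at 37 °C; CellTiter-Glo luminescence as viability measure.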
# TDP1 cell CPT: DT40-hTDP1 cell growth loss with CPT. chicken DT40 Tdp1-/-;hTDP1 cells + 20 nM CPT, ATP luminescence, 48 h. 420,000 tested, 12% active. Potency, µM (series often up to 46.2 µM), for the others: at the highest dose activity change, negative = growth inhibition, hits mostly inhibitors; also: potency is read from the fitted curve at half-maximal effect; % is scaled to controls: 0 for no effect and ±100 for the full control effect; nearly all actives have a fitted effect of over 55% in size
#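 Chicken DT40 Tdp1-/- cells complemented with human TDP1, 400 cells/well, exposed to compounds plus 20 nM camptothecin for at least 48 h at 37 C; viability read as ATP content by CellTiter-Glo luminescence.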
# TGFb SMAD3 inh: TGF-b pathway inhibition | HepG2 CAGA-GFP TGF-b/SMAD3 reporter, GFP fluorescence, 18 h; TGF-beta stimulated, 500 pg/mL final | Potency, µM (highest dose often 46.1 µM), inactives show top-dose activity, negative = inhibition, hits mostly inhibitors | 410,000 tested, 1.2% active | AID 588855; also: potency is read from the fitted curve at half-maximal effect; % is scaled to controls: 0 for no effect and ±100 for the full control effect; nearly all actives have a fitted effect of over 65% in size
#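 Using HEPG2 CAGA-GFP reporter cells at 1000 cells/well, we pinned test compounds, stimulated with recombinant TGF-beta (500 pg/mL final) and measured total well GFP after 18 h.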
# IL-1B inflam inh: inflammasome signaling inhibition, IL-1 beta readout; THP-1 LPS/ATP IL-1B secretion, AlphaLISA, 16 h; stronger effect = lower value; AID 743279; 360,000 tested, 4.7% active; activity change, % at 57.5 µM; in the data active = activity change below about -50%; inconclusive = mostly about -30% to -49%; also: % is scaled to controls: 0 for no effect and ±100 for the full control effect
#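 THP-1 cells pretreated 1 hr with compounds (up to 57.5 uM final), then stimulated with LPS (250 ng/mL final) plus ATP (1.25 mM final); secreted IL-1B measured by AlphaLISA after 16 hr, decreased signal indicating inhibition.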
# TDP1 inh: inhibitors of human tyrosyl-DNA phosphodiesterase TDP1; Q9NUW8; recombinant TDP1, AlphaScreen DNA substrate cleavage; Potency, µM (top dose mostly 130 µM), inactives show at the highest dose activity change, negative = inhibition, usual class: inhibitors; 350,000 tested, 0.28% active; AID 485290; also: potency is read from the fitted curve at half-maximal effect; % is scaled to controls: 0 for no effect and ±100 for the full control effect; nearly all actives have a fitted effect of over 40% in size
# Target sequence (Q9NUW8 whole entry, looked up): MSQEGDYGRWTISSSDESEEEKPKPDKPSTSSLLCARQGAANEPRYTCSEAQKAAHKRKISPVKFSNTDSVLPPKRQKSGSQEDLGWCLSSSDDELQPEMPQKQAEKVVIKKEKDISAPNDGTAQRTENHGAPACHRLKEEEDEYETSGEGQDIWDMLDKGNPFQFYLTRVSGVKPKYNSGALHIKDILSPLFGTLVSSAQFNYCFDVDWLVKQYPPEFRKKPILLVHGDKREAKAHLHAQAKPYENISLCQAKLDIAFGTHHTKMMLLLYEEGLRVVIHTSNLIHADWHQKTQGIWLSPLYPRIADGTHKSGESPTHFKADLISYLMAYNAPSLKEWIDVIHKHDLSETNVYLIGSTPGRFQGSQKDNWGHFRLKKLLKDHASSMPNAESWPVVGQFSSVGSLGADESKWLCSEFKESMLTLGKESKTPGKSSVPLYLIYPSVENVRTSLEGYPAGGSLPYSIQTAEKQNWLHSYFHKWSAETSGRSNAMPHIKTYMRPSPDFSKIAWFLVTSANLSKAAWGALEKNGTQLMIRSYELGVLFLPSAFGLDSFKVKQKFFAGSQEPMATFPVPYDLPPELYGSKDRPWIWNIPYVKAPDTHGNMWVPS
#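 Recombinant E. coli-expressed Tdp1 (1 nM) preincubated with compound 15 min at RT, then 5'-biotin/3'-phosphotyrosine-FITC DNA substrate (15 nM) added for 5 min. AlphaScreen beads (10 ug/ml) added, 10 min RT; tyrosine-FITC cleavage read as signal loss.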
# Numbers without * were called inactive; ? = inconclusive; . = not tested or not shown; [ ] = another dose, or the depositor's remark. In the library only some 18% were active in any assay of this set; here they are far more common. Unless noted, calls follow the shape of the dose curve; as a rule, active = well fitted curve in the direction sought with a large enough effect; inconclusive = small, poorly fitted or top-dose-only effect, or another doubt; inactive = no such curve, though single readings can be large; an effect the other way counts as inactive or inconclusive.
SMILES,HepG2 tox,TDP1 cell noCPT,TDP1 cell CPT,TGFb SMAD3 inh,IL-1B inflam inh,TDP1 inh
COc1ccc(-n2nc3c(N4CCC(C(=O)NCCc5ccco5)CC4)nnc(C)c3c2C)cc1,-11.6%,?,?,?,-50.7*,-2.4%
COc1ccc(Br)cc1CC1C(=O)Nc2ccccc21 (stereo not given),-61.3%,7.31µM*,8.2µM*,-17.5%,.,4.7%
COc1cccc(CN2C(=O)NC(C)(C3CCN(Cc4ccc(C)o4)CC3)C2=O)c1OC (stereo not given),.,-4.6%,-4.5%,.,.,.
CC(C)(C)n1ncc2c(=O)n(Cc3c(Cl)cccc3Cl)cnc21,-23.8%,.,.,-1.6%,.,.
Cc1csc(NC(=O)c2cc([N+](=O)[O-])cc([N+](=O)[O-])c2)n1,-48.0%,23.1µM*,?,-19.8%,11.5,-7.6%
CCCN1CNc2c(c(=O)[nH]c(=S)n2CCc2cc(Cl)cc(Cl)c2)C1,.,3.98µM*,5.62µM*,.,.,2.3%[96 µM]
CC(=O)c1ccc(NC(=O)COC(=O)c2ccccc2N=Nc2ccc(N(C)C)cc2)cc1,-32.6%,20.6µM*,?,-19.2%,?,1.9%
O=C(NC1CCCCC1)c1ccc2ccccc2c1,3.0%,?,-19.8%,4.0%,-16.9,.
O=C1C(=O)N(CCS(=O)(=O)c2ccccc2)c2ccc(F)cc21,-99.5%,?,20.6µM*,?,2.6,5.0%
O=C1Nc2ccccc2C1=Nc1ccccc1-c1ccccc1,9.4%,?,?,-28.6%,-70.4*,.
CCc1ccc(C(=O)c2cn(CC(=O)Nc3ccc4c(c3)OCO4)c3ccc(Cl)cc3c2=O)cc1,6.7%,?,?,?,.,3.8%
CSc1ncnc2c1ncn2CCCNC1CCN(Cc2ccccc2)CC1,-1.7%,23.1µM*,?,3.9%,?,.
Cc1cc(C)cc(Cn2c3ccc(NC(=O)NCCc4cccs4)cc3c(=O)n2C)c1,-12.9%,?,16.4µM*,?,0.4,.
Cc1ccc2nc3c(cc2c1)c(C)nn3-c1ccccc1,-23.7%,-18.8%,-0.4%,-5.3%,0.0,.
COc1ccccc1N1CCN(C(=O)CCc2ccc(S(=O)(=O)NC(C)C)cc2)CC1,-5.3%,18.4µM*,?,-10.6%,26.8,1.0%
O=C(O)c1ccc2c(c1)C(=O)N([C@H](Cc1ccc(C(F)(F)F)cc1)C(=O)O)C2=O,.,.,.,.,.,6.8%
Cc1ccc(S(=O)(=O)N2CCC(C(=O)OCC(=O)NC(C)c3ccc(F)cc3)CC2)cc1C (stereo not given),13.4%,12.2%,-2.2%,19.4%,27.6,0.7%
Cc1ccc(NC(=O)CN2CCc3ccccc3C2)cc1S(=O)(=O)N(C)C,-4.6%,23.1µM*,?,-8.1%,18.1,1.2%
CCOC(=O)c1cc(-c2ccc(/C=N\n3cnnc3)o2)ccc1Cl,7.2%,?,-15.8%,6.7%,1.6,1.1%
CCN(CC)C(=O)CSc1nc2c(sc(=S)n2-c2ccc(C)cc2C)c(=O)[nH]1,-33.2%,-15.5%,1.0%,0.0%,30.3,.
Cc1ccc(Cl)cc1NC(=O)C(NS(=O)(=O)c1ccc2c(c1)CCC(=O)N2)c1ccccc1 (stereo not given),-5.9%,?,?,-23.7%,.,8.1%
CN(C)CCN(CC1CCCN(Cc2ccccc2F)C1)C(=O)c1ccc(Cl)cc1 (stereo not given),-26.7%,?,?,8.1%,?,.
CCOc1ccc2nc(N3CCC(C(=O)Nc4ccccc4CC)CC3)sc2c1,10.0%,23.1µM*,?,-5.7%,.,2.9%
COC(=O)c1ccc(C2Nc3cccc4cccc(c34)N2)cc1,-1.7%,9.2µM*,8.2µM*,13.7%,6.3,3.8%
COC(=O)[C@@H]1ON2OCC(C)=C3CCCC[C@@]32[C@H]1C(=O)OC,.,23.5%,21.8%,.,-9.6,.
SMILES,HepG2 tox,TDP1 cell noCPT,TDP1 cell CPT,TGFb SMAD3 inh,IL-1B inflam inh,TDP1 inh
CCOc1ccc(CCNC(=O)CCc2c(C)nc3cc(-c4ccccc4OC)nn3c2C)cc1,-17.2%,14.6µM*,?,?,.,1.2%
O=C(C[C@H]1C[C@H](C(=O)N2CCOCC2)[C@@]2(CCC3CCCC3)c3[nH]c4cc(-c5ccco5)ccc4c3CCN2C1=O)NCc1ccco1,2.1%,16.4µM*,?,?,-55.3*,-6.2%[56.1 µM]
O=C(NCc1ccc(F)c(F)c1)C1Cc2c(-c3ccc4c(c3)OCO4)ccnc2O1 (stereo not given),-4.8%,2.91µM*,2.31µM*,?,0.0,.
CCCCS(=O)(=O)N1CCCC(C(=O)Nc2ccc3c(c2)CCC3)C1 (stereo not given),-0.6%,-28.3%,-27.4%,-3.6%,5.9,2.2%
CCOC(=O)C1(Cc2ccccc2)CCCN(S(=O)(=O)N(C)C)C1 (stereo not given),11.6%,-24.4%,?,5.7%,59.6,.
CC1CCCCN1C(=O)CSc1c2c(nc3cc(Cl)ccc13)CCCC2 (stereo not given),-27.3%,18.4µM*,?,?,.,6.4%
Cn1nc(C(=O)Nc2c(-c3ccccc3)nc3sccn23)c2ccccc2c1=O,-2.9%,13µM*,20.6µM*,1.7%,32.5,7.1%
O=C(Oc1ccc(N(Cc2cccs2)C2=NS(=O)(=O)c3ccccc32)cc1)c1ccccc1Cl,-65.0%,5.8µM*,6.51µM*,-14.7%,17.6,4.2%
CCC(C)n1c(SCc2ccc([N+](=O)[O-])cc2)nc2ccsc2c1=O (stereo not given),-3.8%,20.6µM*,23.1µM*,?,?,5.3%
CC(C)(C)Nc1nc(Oc2ccc(=O)n(-c3ccccc3)n2)nc(N2CCOCC2)n1,-23.4%,20.6µM*,?,?,-11.3,1.0%
CN(C)CCNc1ncnc2c1ncn2[C@H]1CN(CCc2ccccc2)C[C@@H](CO)O1,23.6%,-18.5%,-5.2%,4.6%,20.9,.
CN(C)C(=O)CCc1ccc2c3c([nH]c2c1)[C@]1(CCC2CCCC2)[C@@H](C(=O)N2CCOCC2)C[C@H](CC(=O)NCCC2=CCCCC2)C(=O)N1CC3,-55.8%,23.1µM*,23.1µM*,?,21.2,0.5%[56.1 µM]
COc1cccc(/C=N/NC(=O)CNC(=O)CCc2ccccc2)c1O,-10.1%,?,?,?,232.2,9.5%
CCCn1c(CCC(=O)Nc2cc(C(=O)OC)cc(C(=O)OC)c2)nc2cccnc21,-2.3%,?,29.1µM*,1.8%,.,3.8%
COc1ccc(-c2cc3cc(OC)c(OC)cc3cn2)cc1,-21.1%,?,?,-16.1%,-12.0,2.3%
CCc1ccccc1OCC(=O)Nc1nc(-c2cccnc2)cs1,-1.7%,3.26µM*,3.26µM*,?,122.9,8.9%
COc1ccc(N2CCN(c3oc(-c4ccc(OC)c(OC)c4)nc3C#N)CC2)cc1,-0.8%,18.4µM*,?,-1.8%,-7.0,2.6%
O=S(=O)(c1cccc(F)c1)N1CCN(c2ncnc3scc(-c4ccc(F)cc4)c23)CC1,7.4%,11.6µM*,14.6µM*,4.7%,-11.0,0.3%
C=C1C(=O)[C@]23C[C@H]1CCC2[C@]1(C)CCC[C@@](C)(C(=O)O)C1C[C@@H]3O (stereo not given in full),-87.3%,1.64µM*,1.46µM*,2.51µM*,-121.4*,.
COc1cc(CCN2C(=O)N[C@@H](c3ccccc3)C(C(C)=O)=C2C)cc(OC)c1OC,.,.,.,.,.,1.9%
